# From PubChem BioAssay
# HT1080 IDH1KD tx: qHTS for induction of synthetic lethality in tumor cells producing 2HG: qHTS for the HT-1080-IDH1KD cell line; HT-1080 IDH1 knockdown viability, ATP luminescence, 48 h; 360,000 tested, 2% active; Potency, µM (highest dose often 46.1 µM), without a hit: at the top dose activity, negative = toxicity, most hits filed as cytotoxic;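 note: potency is the fitted concentration of half-maximal effect; 0% = DMSO wells and -100% = cell-free medium wells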
#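 Viability of IDH1-knockdown HT-1080 fibrosarcoma cells was assessed by CellTiter-Glo after 48 h at 37 °C with titrated compound; concentration-effect curves were classified by fit quality and response size.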
# HT1080-NT tox: qHTS for induction of synthetic lethality in tumor cells producing 2HG: qHTS for the HT-1080-NT fibrosarcoma cell line. HT-1080-NT fibrosarcoma viability, CellTiter-Glo ATP luminescence, 48 h. Potency, µM (titrated, usually from 46.1 µM), for the others: at the highest dose activity, negative = less viability, hits mostly cytotoxic. 360,000 tested, 1.6% active;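 note: NT is the 2HG producing partner of a matched IDH1 knockdown line; potency is the fitted concentration of half-maximal effect; 0% = DMSO-treated cells and -100% = media-only wells without cells; nearly all actives have a fitted effect of over 55% in size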
#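 750 cells/well, RPMI + 5% FBS; 2 h settle, compound pin-transfer, 48 h at 37 degrees C. CellTiter-Glo 10 min RT, luminescence. Normalized to DMSO and media-only wells.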
# ALOX12 inh: Primary qHTS assay for inhibitors of human arachidonate 12S-lipoxygenase (ALOX12): Round 2; Polyunsaturated fatty acid lipoxygenase ALOX12 (Homo sapiens), P18054; purified 12hLO, xylenol orange hydroperoxide absorbance; Potency, µM (titrated, usually from 108 µM), for inactives: at the top dose activity change, negative = inhibition, usual class: inhibitors; 580,000 tested, 1.1% active; AID 1671190, 2021; note: potency is the fitted concentration of half-maximal effect
# Target sequence (P18054 whole entry, looked up): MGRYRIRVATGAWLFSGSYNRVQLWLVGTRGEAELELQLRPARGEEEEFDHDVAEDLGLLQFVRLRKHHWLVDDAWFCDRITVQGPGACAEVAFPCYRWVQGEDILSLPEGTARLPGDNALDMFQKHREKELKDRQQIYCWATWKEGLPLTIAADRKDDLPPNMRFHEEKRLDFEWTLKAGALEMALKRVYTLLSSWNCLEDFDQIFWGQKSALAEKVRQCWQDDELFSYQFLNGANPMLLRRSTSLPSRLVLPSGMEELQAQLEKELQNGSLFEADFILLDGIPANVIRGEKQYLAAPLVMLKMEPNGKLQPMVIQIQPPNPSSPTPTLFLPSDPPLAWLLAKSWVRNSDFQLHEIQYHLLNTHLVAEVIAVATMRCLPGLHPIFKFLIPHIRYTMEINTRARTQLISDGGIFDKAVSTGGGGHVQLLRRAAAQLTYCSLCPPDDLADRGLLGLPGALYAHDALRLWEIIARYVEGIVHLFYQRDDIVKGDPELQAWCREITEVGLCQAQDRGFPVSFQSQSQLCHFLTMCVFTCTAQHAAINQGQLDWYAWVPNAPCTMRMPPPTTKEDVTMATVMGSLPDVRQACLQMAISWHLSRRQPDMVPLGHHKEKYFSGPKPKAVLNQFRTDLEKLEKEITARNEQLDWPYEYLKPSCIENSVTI
#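 Purified human 12hLO at 150 nM in 25 mM Hepes, 0.01% Triton X-100, pH 7.0, preincubated 15 min at room temperature with compound. Reaction started with 40 uM arachidonic acid, 30 min at room temperature. Hydroperoxide measured by Fe-xylenol orange, 573/405 nm absorbance ratio.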
# IL1B secr inh: qHTS for Inhibitors of Inflammasome Signaling: IL-1-beta AlphaLISA Primary Screen; activity change, % at 57.5 µM; THP-1 LPS/ATP IL-1B secretion, AlphaLISA, 16 h; stronger effect = lower value; AID 743279, 2014; 360,000 tested, 4.7% active; in the data active = activity change below about -50%; inconclusive = mostly about -30% to -49%
#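 THP-1 cells pretreated 1 hr with compounds (up to 57.5 uM final), then stimulated with LPS (250 ng/mL final) plus ATP (1.25 mM final); secreted IL-1B measured by AlphaLISA after 16 hr, decreased signal indicating inhibition.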
# TDP1 cell noCPT: qHTS for Inhibitors of human tyrosyl-DNA phosphodiesterase 1 (TDP1): qHTS in cells in absence of CPT | DT40 Tdp1-/- hTDP1 cells, no CPT, ATP luminescence, 48 h | Potency, µM (titrated, usually from 46.2 µM), without a hit: at the top dose activity change, negative = growth inhibition, hits mostly inhibitors | 420,000 tested, 15% active; note: potency is the fitted concentration of half-maximal effect; nearly all actives have a fitted effect of over 55% in size
#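 Chicken DT40 Tdp1-/- cells complemented with human TDP1, screened without camptothecin (DMSO vehicle only), 400 cells/well. Compounds pin-transferred, cells incubated at 37 °C for at least 48 hr. Growth read as ATP-dependent luminescence (CellTiter-Glo, 30 min at RT).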
# TDP1 cell CPT: qHTS for Inhibitors of human tyrosyl-DNA phosphodiesterase 1 (TDP1): qHTS in cells in presence of CPT; chicken DT40 Tdp1-/-;hTDP1 cells + 20 nM CPT, ATP luminescence, 48 h; Potency, µM (highest dose often 46.2 µM), for the others: top-dose activity change, negative = growth inhibition, most hits filed as inhibitors; 420,000 tested, 12% active; AID 686979, 2013; note: potency is the fitted concentration of half-maximal effect; nearly all actives have a fitted effect of over 55% in size
#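 Cell growth measured by CellTiter-Glo luminescence after a minimum 48 h, 37 C compound exposure with 20 nM CPT in Tdp1-knockout DT40 cells stably expressing hTDP1, seeded 400/well; qHTS titration format.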
# * = called active by the depositor; u = inconclusive; x = no result given; [ ] = dose if it differs, or a comment. This is one part of a sample in which hits are shown more often than they occur. Unless noted, calls come from the whole dose curve; as a rule, active = well fitted curve in the direction sought with a large enough effect; inconclusive = small, poorly fitted or top-dose-only effect, or another doubt; inactive = no such curve, though single readings can be large; an effect the other way counts as inactive or inconclusive. Unless noted, % is set by controls: 0 for no effect and ±100 for the full control effect.
SMILES,HT1080 IDH1KD tx,HT1080-NT tox,ALOX12 inh,IL1B secr inh,TDP1 cell noCPT,TDP1 cell CPT
c1cnc(N2CCN(Cc3c[nH]c4ccccc34)CC2)nc1,u,-18.6%,0.0%,u,2.06µM*,1.84µM*
O=S(=O)(NCCc1csc2nc(-c3ccc(F)cc3)nn12)c1ccc2c(c1)OCCO2,x,x,-29.6%,x,23.1µM*,16.4µM*
CNC(=S)N/N=C/c1cc(C)ccc1C,0.0%,12.2%,u,-12.4,u,u
CCOc1ccccc1N(CC)C(=O)Cn1nc(Cc2cccnc2)c2ccccc2c1=O,x,x,-6.7%,x,x,x
COC(=O)[C@]12C[C@H](CC(=O)NCCCCc3ccccc3)C(=O)N(Cc3ccccc3)C1=C[C@H](C1CCCC1)O[C@@H]2C,x,x,-7.7%,x,x,x
COC(=S)Nc1cccc(C(F)(F)F)c1,2.6%,6.0%,0.0%,x,-19.9%,1.6%
CN(C)c1nc(NCc2ccccc2)nc(N/N=C/c2ccc(Br)cc2)n1,-8.5%,-5.4%,12.6%,4.6,-13.7%,-8.6%
COC(=O)CC1Oc2ccc(F)cc2-n2cc(-c3ccc(C)cc3)nc21 (stereo not drawn),x,x,-13.0%,x,7.31µM*,9.2µM*
CCOC(=O)C1(CC2CCCCO2)CCN(S(=O)(=O)c2cccc(F)c2)CC1 (stereo not drawn),-3.1%,-7.4%,-14.3%,15.6,-7.9%,-13.8%
COc1cc2nc(N3CCOCC3)nc(NC(C)C)c2cc1OC,15.1%,-1.7%,x,x,u,u
O=C(NCc1ccccc1)c1ccc(CSc2ccccc2)o1,-15.8%,-1.1%,-8.7%,-90.5*,-17.1%,-11.8%
O=C(COCC(=O)Nc1cccc(C(F)(F)F)c1)Nc1cccc(C(F)(F)F)c1,u,u,-9.0%,u,25.9µM*,u
CC(C)NC(=O)c1ccc(-c2ccc(F)cc2)o1,x,x,6.9%,x,x,x
COCCN1C(=O)CCC2(CNC(=O)c3cc(F)ccc3F)CCCC=C12 (stereo not drawn),x,x,14.4%,x,x,x
CCC[C@@H](CN[C@@H](CNC)C(C)C)NCCCCc1ccccc1,u,u,16.9%,-14.6,0.82µM*,1.03µM*
COC(=O)c1ccc(OCC2c3cc(OC)c(OC)cc3CCN2C(=O)Cc2ccccc2)cc1 (stereo not drawn),x,x,-2.8%,x,16.4µM*,u
COc1cc(Cl)ccc1OC1(C)CCN(Cc2ccc3ccccc3c2)C1 (stereo not drawn),u,u,38.9%,12.6,23.1µM*,u
NCC(=O)Nc1ccc(-n2nc(C(F)(F)F)cc2-c2ccc3c(ccc4ccccc43)c2)cc1,x,x,19.1%[57.4 µM],x,x,x
COc1ccccc1C(NC(=O)C1CCN(CCc2ccc(Br)cc2)CC1)c1ccccn1 (stereo not drawn),u,u,39.8µM*,u,u,u
Cc1ccc(S(=O)(=O)N2C[C@H](F)C[C@@H]2C(=O)N2CCOCC2)cc1Cl,x,x,19.3%,x,x,x
CC(=O)N1CCN(c2ccc(NC(=O)c3ccc(Cl)c([N+](=O)[O-])c3)cc2)CC1,15.4%,11.0%,0.0%,-52.4*,-15.2%,u
CCOC(=O)N1CCN(Cc2nc3cc(NC(=O)CC(C)C)ccc3n2CC)CC1,u,-28.9%,-48.7%,-16.7,9.2µM*,14.6µM*
Cc1ccc(NC(=O)CCCc2nc3ccccc3o2)cc1C,x,x,12.3%,x,x,x
COc1ccc(NS(=O)(=O)c2cccc3cccnc23)cc1,0.1%,13.2%,-15.5%,-28.8,-17.1%,-20.9%
CCOc1ccccc1C(=O)Nc1nnc(C2CCCCC2)s1,x,x,-36.7%,x,x,x
SMILES,HT1080 IDH1KD tx,HT1080-NT tox,ALOX12 inh,IL1B secr inh,TDP1 cell noCPT,TDP1 cell CPT
CC(=O)NCCCC(=O)N1CCOC2(CCN(C(=O)NC(C)C)CC2)C1,x,x,4.0%[6.33 µM],x,x,x
O=C(Nc1ccc(F)cc1)Nc1ccc(N2CCCC2)c(S(=O)(=O)Nc2ccccc2Cl)c1,23.1µM*,u,-6.7%,-59.9*,23.1µM*,23.1µM*
Cc1cccc(Nc2nc(N)c(C(=O)C(C)C)s2)c1,x,x,-1.1%,x,x,x
Cc1cc(-n2c(C)cc(C(=O)CSc3nnc4sc5ccccc5n34)c2C)no1,-5.7%,11.1%,7.6%,25.4,u,16.4µM*
OC(CN1CCNCC1)Cn1c2ccc(Br)cc2c2cc(Br)ccc21 (stereo not drawn),x,x,28.2µM*,x,x,x
CCc1ccc(NC(=O)CCn2nc(C)c(S(=O)(=O)N3CCCCC3)c2C)cc1,-7.1%,-2.6%,0.1%,-14.7,18.4µM*,23.1µM*
O=S(=O)(c1ccccc1)c1nc(-c2cccs2)oc1NCc1cccnc1,-16.2%,-13.4%,u,-10.4,-9.4%,-10.3%
CC(C)OC(=O)/C(=C\c1ccc2c(c1)c1ccccc1n2C)NC(=O)c1ccccc1,0.8%,0.5%,0.0%,-1.3,20.6µM*,20.6µM*
O=C(O)c1ccc2c(c1)C(=O)N(c1ccc(Cl)cn1)C2=O,5.1%,-1.7%,u,0.0,12.0%,1.4%
CCc1cccc(NS(=O)(=O)c2ccc3c(c2)CC(C)N3C(=O)C2CC2)c1 (stereo not drawn),x,x,u,x,3.66µM*,6.51µM*
CCc1cccc(NC(=O)C2CCN(S(=O)(=O)c3c(C)noc3C)CC2)c1,-5.1%,-16.7%,11.7%,6.5,-21.9%,9.3%
CCOC(=O)c1cc(-c2ccccc2)nc2c1c(C)nn2-c1ccccn1,1.9%[9.24 µM],u,-17.9%,u,u,u
Cc1ccc(-c2cc3c(=O)n(CCNC(=O)c4ccc(N(C)C)cc4)ccn3n2)c(C)c1,x,x,10.5%,x,x,x
COc1ccccc1NCC(O)COc1ccc(C(C)(C)C)cc1 (stereo not drawn),16.4µM*,16.4µM*,u,-105.8*,16.4µM*,14.6µM*
C#CCOC(=O)Nc1cccn(Cc2c(Cl)cccc2Cl)c1=O,u,u,-12.5%,u,10.3µM*,20.6µM*
CCOC(=O)Cc1csc(/N=C/c2c(O)n(-c3ccc(C)c(C)c3)c(=O)c3ccccc23)n1,21.5%,6.5%,10.1%,-6.9,u,20.6µM*
CC(=O)Nc1ccc(OCC(=O)c2ccccc2)cc1,x,x,-27.9%,x,x,x
COc1cc(CN(C(=O)Nc2ccccc2)c2ccccn2)cc(OC)c1OC,x,x,-7.2%,x,u,-25.9%
